Results published in PubChem BioAssay AID977607 (Broad Institute, 2014).
Screen size: about 1,500 compounds; about 460 (31%) were called active. About 1% were inconclusive and are not listed.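 How the source made its calls: active means curve reaches 40% activation over neutral controls at an AC40 no higher than the top valid tested concentration; inconclusive means no clear call, values can overlap the other calls; inactive means signal moving opposite to the expected increase, and the rest.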 Not all results are given here. Entries with a potency or affinity are not part of this list.

experiment: activators of glucose-dependent insulin secretion, dose response, cell-based, INS-1E, Gaussia luciferase, luminescence, cherry-pick, set 2 (AID 977607); conditions: INS-1E GLuc insulin secretion reporter, 2-3 h, stronger effect = higher value; at 35 µM, 100% = signal doubled over neutral wells unless noted;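 further: 0% = median of the plate neutral control wells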

Max activation, inactive:
Cc1ccc(C)c(OCC(=O)Nc2cc(NC(=O)COc3cc(C)ccc3C)cc(C(=O)O)c2)c1 -27.7%, Cc1ccc(C)c(OCC(=O)NCC(C)(C)N2CCOCC2)c1 -15.8% [at 0.015 µM, 100% = signal doubled over neutral wells], CC(C)Cn1c(Cc2ccccc2)n[nH]c1=S -12.9% [at 3.8 µM, 100% = signal doubled over neutral wells], Cc1ccc2nc(N/N=C/c3ccccc3C#N)nc(-c3ccccc3)c2c1 -36.1%, COCc1[nH]nc2c1C(c1ccc(C)cc1)NC2=O (stereo not drawn) 25.3%, CCOc1ccc(C(=O)OCC(=O)Nc2cc(C)on2)cc1OCC 24%, COc1ccc(S(=O)(=O)N2CCOCC2)cc1NC(=O)COc1ccccc1 -23.5%, CCOc1ccc(-c2noc(CCC(=O)NC)n2)cc1OCC -18.4% [at 0.005 µM, 100% = signal doubled over neutral wells], COc1ccc(C(C)=O)cc1Cn1cnc2c(cnn2C)c1=O -12.8% [at 0.015 µM, 100% = signal doubled over neutral wells], Cc1sc2ncn(CC(=O)NCc3ccccc3)c(=O)c2c1C -22.8% [at 0.015 µM, 100% = signal doubled over neutral wells], CCC(=O)Nc1cc2nn(-c3ccc(OC)cc3)nc2cc1C -15.9% [at 3.8 µM, 100% = signal doubled over neutral wells], O=C(Cn1cnc2sc(-c3ccccc3)cc2c1=O)NCCc1ccccc1 -13.9% [at 11 µM, 100% = signal doubled over neutral wells], Cc1cc(-c2ccc(S(=O)(=O)N3CCN(C)CC3)s2)on1 -22.5%, OC(c1ccc(Cl)cc1)C(CN1CCOCC1)c1ccccc1 (stereo not drawn) -24.5%, COC(=O)c1ccc(CNC(=O)CCc2c[nH]c3ccccc23)cc1 -13.7% [at 0.015 µM, 100% = signal doubled over neutral wells], C/C(=N/Oc1nc(C)cc(C)n1)c1ccc(F)cc1 -10.7% [at 3.8 µM, 100% = signal doubled over neutral wells], COc1ccc(-n2c(O)cnc2Nc2nc(C)cc(C)n2)cc1OC -16.8% [at 0.135 µM, 100% = signal doubled over neutral wells], CNc1ccc(-c2ccccc2OC)cn1 -9.32% [at 1.2 µM, 100% = signal doubled over neutral wells], CNc1cc(-c2ccc(OC)c(OC)c2)ncn1 -15.3% [at 0.046 µM, 100% = signal doubled over neutral wells], O=C(NC1CCCC1)c1ccc(Cl)c(S(=O)(=O)N2CCOCC2)c1 23.2% [at 0.42 µM, 100% = signal doubled over neutral wells], Cc1ccccc1CSCc1ccc(C(=O)NCCCN2CCOCC2)o1 -12.1% [at 0.046 µM, 100% = signal doubled over neutral wells], CCOc1ccc2oc(=O)cc(CN3CCOCC3)c2c1 12.7%, Cc1ccccc1-n1nc2c(c1NC(=O)c1cc3ccccc3oc1=O)CS(=O)(=O)C2 24.5% [at 3.8 µM, 100% = signal doubled over neutral wells], CC(C)CC(=O)Nc1c2c(nn1-c1ccc(F)cc1)CS(=O)(=O)C2 -20.4% [at 1.2 µM, 100% = signal doubled over neutral wells], c1ccc(CNc2nc(Oc3ccncc3)c3sccc3n2)cc1 13.8% [at 11 µM, 100% = signal doubled over neutral wells], Cc1cc(Cl)ccc1-c1nc(NCc2ccccc2)nc2ccsc12 -22.5% [at 11 µM, 100% = signal doubled over neutral wells], C[C@@H]1CN([C@H](C)CO)C(=O)CCCn2cc(nn2)CO[C@H]1CN(C)S(=O)(=O)c1cccs1 -22.5% [at 11 µM, 100% = signal doubled over neutral wells], C[C@@H]1CC2=C(C(=O)OC(C)(C)O2)[C@H](c2ccc(F)cc2)O1 -20.8% [at 0.015 µM, 100% = signal doubled over neutral wells], NC(=O)c1ccsc1NC(=O)COC(=O)CNC(=O)c1ccc(Cl)cc1 -11.2% [at 0.005 µM, 100% = signal doubled over neutral wells], CC1(C(=O)NCc2ccccc2)CN(S(C)(=O)=O)CC(=O)N1C1CC1 (stereo not drawn) -10.6% [at 11 µM, 100% = signal doubled over neutral wells], CCN(CCC(=O)O)c1ccccc1 -16.1% [at 0.135 µM, 100% = signal doubled over neutral wells], O=C(Cn1cc(C(F)(F)F)ccc1=O)NCC1CCCO1 (stereo not drawn) -21% [at 0.015 µM, 100% = signal doubled over neutral wells], CC1=NS(=O)(=O)NC(C)(C)C1 51.2% [at 0.42 µM, 100% = signal doubled over neutral wells], COc1ccc(CCNC(=O)COC(=O)c2cncc(Br)c2)cc1OC -19.1%, CCc1ccc(OCC(=O)NC(=S)Nc2ccc(C)cc2C)c(Br)c1 -19.5% [at 0.046 µM, 100% = signal doubled over neutral wells], COCCN(CCOC)Cc1cc(=O)oc2cc(OC)c(Cl)cc12 13.5% [at 11 µM, 100% = signal doubled over neutral wells], O=C(COC(=O)C1CCC1)NC(=O)c1ccccc1 -14.8% [at 11 µM, 100% = signal doubled over neutral wells], CN(C)C(=O)COC(=O)c1cccnc1Nc1ccccc1F -17.2% [at 3.8 µM, 100% = signal doubled over neutral wells], Cc1ccc(OCC(=O)NC(C)c2ccccc2)cc1 (stereo not drawn) 22.7% [at 0.005 µM, 100% = signal doubled over neutral wells], CN(C)N1C(N)=C(C#N)C(c2ccc(F)cc2)C2=C1CCCC2=O (stereo not drawn) 30.5% [at 11 µM, 100% = signal doubled over neutral wells], CCOC(=O)Nc1ccc2c(c1)Sc1ccccc1N2C(=O)CCN1CCOCC1 -19.4% [at 0.0016 µM, 100% = signal doubled over neutral wells], CN1CCC(N(C)S(=O)(=O)c2ccc(NC(=O)COc3cccc(Cl)c3)cc2)CC1 -15.6%, O=C(N1CCOCC1)N1CCN(c2ccccn2)CC1 26.8% [at 1.2 µM, 100% = signal doubled over neutral wells], CC(C)OCC(O)CN1CCC(Cc2ccccc2)CC1 (stereo not drawn) -7.86% [at 0.005 µM, 100% = signal doubled over neutral wells], COc1ccc(CNC(=O)c2cnn3c(C(F)F)cc(C)nc23)cc1 24.2%, CC(=O)N1CCN(c2nnc(-c3ccccc3)c3ccccc23)CC1 -13.9% [at 0.005 µM, 100% = signal doubled over neutral wells], CCOC(=O)c1c(C)[nH]c(C(=O)COC(=O)c2cnccn2)c1C 27%, CCCCn1c(-c2ccncc2)nc2c1c(=O)[nH]c(=O)n2CC(C)C -13.3% [at 3.8 µM, 100% = signal doubled over neutral wells], COc1cc(OC)c(OC)cc1/C=N/n1c(C)nc2ccccc2c1=O -20.7% [at 0.42 µM, 100% = signal doubled over neutral wells], CCCc1cc(NCC2CCCO2)n2c(nc3ccccc32)c1C#N (stereo not drawn) -13% [at 0.015 µM, 100% = signal doubled over neutral wells], O=C(Cc1ccsc1)NNC(=O)c1ccccc1Cl -13.6%, O=C(NCc1ccco1)c1ccc2c(=O)n(CCC3=CCCCC3)c(=O)[nH]c2c1 -21.9%, Cc1cc2nc(-c3ccc(Cl)cc3)c(Cc3ccsc3)n2c(C)c1Br -39.9% [at 11 µM, 100% = signal doubled over neutral wells], COc1ccc(C(=O)NCC(=O)OCC(=O)Nc2sccc2C#N)cc1OC 24.5%, COc1ccc(C(=O)NCC(=O)OCC(=O)NC2CCCCCC2)cc1OC 19.5%, COc1ccc2[nH]c3c(NCCCN4CCCC4=O)ncnc3c2c1 11.2% [at 1.2 µM, 100% = signal doubled over neutral wells], Cc1ccc(S(=O)(=O)/N=C(/Nc2cccc(O)c2)c2ccccc2)cc1 48.6%, COc1cc(C(=O)Nc2cc(C(F)(F)F)ccc2N2CCOCC2)ccc1OCC(=O)N1CCOCC1 -13.6% [at 3.8 µM, 100% = signal doubled over neutral wells]
